# Screening results (PubChem BioAssay)
# A selection: hits, their analogues and other compounds. The true share with any hit is near 2.2%.
# GLP-1R agonist = activates the human GLP-1 receptor; HEK293 GLP-1R CRE-luciferase, luminescence, 4-6 h; cells express a hypersensitive GLP-1R form; Potency, µM (highest dose often 45.6 µM), for the others: at the top dose activation, most hits filed as activators; 380,000 tested, 0.007% active; also: potency is read from the fitted curve at half-maximal effect; % of control where 0% means no effect
# Target sequence (P43220 whole entry, looked up): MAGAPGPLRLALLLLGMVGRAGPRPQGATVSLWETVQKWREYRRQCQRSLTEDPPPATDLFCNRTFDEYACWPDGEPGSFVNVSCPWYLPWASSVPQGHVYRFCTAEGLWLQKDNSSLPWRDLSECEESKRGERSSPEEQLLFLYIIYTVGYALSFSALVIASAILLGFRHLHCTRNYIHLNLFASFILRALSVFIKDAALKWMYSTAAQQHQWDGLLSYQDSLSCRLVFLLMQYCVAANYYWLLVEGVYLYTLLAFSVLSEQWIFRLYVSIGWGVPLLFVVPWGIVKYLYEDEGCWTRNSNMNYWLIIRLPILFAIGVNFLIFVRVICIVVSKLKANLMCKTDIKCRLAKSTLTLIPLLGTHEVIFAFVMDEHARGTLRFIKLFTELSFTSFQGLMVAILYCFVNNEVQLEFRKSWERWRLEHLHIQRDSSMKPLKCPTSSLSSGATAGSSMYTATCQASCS
# MmCpn inh = blocks the Methanococcus maripaludis chaperonin Mm-Cpn | Potency, µM (highest dose often 76.9 µM), inactives show at the top dose activity, negative = inhibition, most hits filed as inhibitors | 330,000 tested, 0.031% active | AID 504842 | purified Mm-Cpn ATPase, ADP Transcreener TR-FRET; also: potency is read from the fitted curve at half-maximal effect; % is scaled to controls: 0 for no effect and ±100 for the full control effect; nearly all actives have a fitted effect of over 80% in size
#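 Eu-cryptate anti-ADP/ADP-d2 competition gives a ratio inversely related to ADP. Enzyme at 25 nM was pre-exposed to compound for 10 min, then given 10 uM ATP for 30 min, 37°C throughout.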
# CCT chaperon mod = modulators of cytosolic chaperonin (CCT/TRiC) activity. purified chaperonin ATPase assay, HTRF ADP detection, 30 min. activity change, % (concentration not given with the values), hits read low. 360,000 tested, 0.3% active. AID 651819; in the data active = activity change below about -30%; also: % is scaled to controls: 0 for no effect and ±100 for the full control effect
#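 TRiC (40 or 20 nM final, by batch activity) in 30 mM Tris pH 7.4, 100 mM KCl, 5 mM MgCl2, 1 mM DTT was treated with compound at 76 uM single dose, then 10 uM ATP, 30 min at 37 °C. ADP was read by HTRF Transcreener.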
# GLP1R inv ag = acts as inverse agonist at human GLP-1 receptor | P43220 | HEK293 GLP-1R CRE-luciferase, luminescence, 24 h; GLP-1R form is constitutively active | Potency, µM (top dose mostly 38.3 µM), without a hit: at the highest dose activity change, negative = inhibition, most hits filed as inhibitors | 410,000 tested, 1.6% active | AID 624417; also: potency is read from the fitted curve at half-maximal effect; % is scaled to controls: 0 for no effect and ±100 for the full control effect; nearly all actives have a fitted effect of over 55% in size
#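 qHTS in 1536-well format: reporter HEK293 cells expressing constitutive GLP-1R activity in DMEM + 10% Nu serum, 24 hr with compounds at 37 deg C, luminescence read after 12 min with detection reagent.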
# HEK293 tox = cytotoxicity counter-screen for GLP-1 receptor inverse agonists; 410,000 tested, 0.13% active; HEK293 cAMP-luciferase reporter cells, luminescence, 24 h; Potency, µM (highest dose often 38.3 µM), for inactives: at the top dose activity change, negative = inhibition, actives largely listed as inhibitors;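 also: loss of luciferase light is scored as toxicity; potency is read from the fitted curve at half-maximal effect; % is scaled to controls: 0 for no effect and ±100 for the full control effect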
#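 Step one: seed cells (200 cells/uL, DMEM with 10% Nu serum, 1% pen-strep). Step two: 12-hour incubation at 37 deg C. Step three: pin 23 nL compound, incubate 24 hr. Step four: add luciferase reagent, read luminescence 12 min later.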
# uPA generation = blocks generation of uPA at the cell surface; cell surface uPA generation assay, qHTS; Potency, µM (titrated, usually from 38.3 µM), for the others: at the highest dose activity change, negative = inhibition, hits mostly inhibitors; 330,000 tested, 0.31% active; AID 540303; active = well fitted inhibition curve with a large enough effect; inconclusive = small, poorly fitted or top-dose-only effect; inactive = no such curve, though single readings can be large or run the other way; tested in mouse RAW 264.7 cells; also: potency is read from the fitted curve at half-maximal effect; % is scaled to controls: 0 for no effect and ±100 for the full control effect; nearly all actives have a fitted effect of over 55% in size
# The depositor's hits bear a star; u = inconclusive; x = no result given; [ ] = another dose, or the depositor's remark. Unless noted, calls follow the shape of the dose curve; as a rule, active = well fitted curve in the direction sought with a large enough effect; inconclusive = small, poorly fitted or top-dose-only effect, or another doubt; inactive = no such curve, though single readings can be large; an effect the other way counts as inactive or inconclusive.
SMILES,GLP-1R agonist,MmCpn inh,CCT chaperon mod,GLP1R inv ag,HEK293 tox,uPA generation
Cc1ccc2onc(CC(=O)N3CCN(c4cccc(Cl)c4)CC3)c2c1,x,x,x,u,4.0%,x
COC(=O)Cn1c(=N)n(CCN2CCCCC2)c2ccccc21,-0.7%,1.0%,0.7,0.1%,-2.8%,-3.2%
S=C(Nc1ccc(Nc2ccccc2)cc1)Nc1ccccn1,13.5%,-1.6%,0.7,2.24µM*,u,-1.1%
CC(NCc1ccc(OCc2ccc(Cl)cc2)cc1)C(O)c1ccccc1 (centres undefined),9.2%,-2.7%,2.8,10µM*,u,-2.0%
COc1cccc2c1C1COC3C4CC(C(=O)O)C(C(C2)N13)N4C (centres undefined),-6.5%,x,-0.8,3.98µM*,u,-7.6%
CC1(C)N=C(SCc2ccc(Cl)cc2)c2ccccc2N1,x,x,x,u,-14.7%,x
COc1cc(C(=O)NCc2ccc3c(c2)CCN3C(=O)c2ccc(Cl)cc2)cc(OC)c1OC,x,x,x,-10.5%,-3.8%,x
Cc1cc2cc(CNC(=S)Nc3ccc(OC(F)(F)F)cc3)ccc2[nH]1,-3.0%,-8.6%,-1.3,11.2µM*,u,-6.7%
O=C(Cc1ccc(S(=O)(=O)N2CCCC2)s1)N1CCN(c2ccccc2)CC1,6.1%,-0.9%,-92.7*,-1.5%,-5.2%,-2.9%
CCOc1ccc(/C=C/c2nc3ccccc3n2S(=O)(=O)c2cccc(Cl)c2)cc1,x,x,x,u,0.2%,x
O=C(CSc1nnc(-c2ccc(Cl)cc2)n1Cc1ccco1)Nc1ccc2c(c1)OCCO2,7.2%,1.4%,-0.7,u,-19.0%,x
COc1cc(CN(C(=O)COc2ccccc2)c2ccccn2)cc(OC)c1OC,x,x,x,13.8%,-7.5%,x
O=C(NCC1CCN(Cc2cccc(Cl)c2)CC1)Nc1ccccc1Cl,9.9%,1.1%,-1.5,10µM*,-8.0%,2.0%
C/C(=N\NC(=S)Nc1ccccc1C)c1ccc(O)cc1,5.1%,0.0%,-2.0,10µM*,u,19.9%
OCCNc1nc(Nc2ccc(Br)cc2)nc2ccccc12,-1.2%,1.6%,-0.7,2µM*,4.8%,-8.3%
CCCn1c(CCNc2nc(-c3ccc(Cl)c([N+](=O)[O-])c3)cs2)nc2cc(Cl)c(Cl)cc21,-0.3%,-2.4%,-1.0,7.9%,5.0%,3.1%
CN(C)CCN(C(=O)c1ccc2ccccc2c1)c1nc2cc3c(cc2s1)OCCO3,2.2%,0.3%,-0.8,u,-6.5%,-16.2%
Cn1cnc(S(=O)(=O)N2CCN(c3ccccc3)CC2)c1,-6.2%,0.4%,-78.1*,14.7%,-6.0%,-8.7%
O=c1c2sc(-c3ccccc3)cc2nc2n1CCC2,-17.9%,-2.2%,-4.2,5.01µM*,1.6%,-8.6%
COc1ccccc1-c1sc2ccccc2c1-c1ccccc1OC,14.6%,56.2µM*,-9.5,u,-3.4%,-6.0%
O=C1c2ccccc2NC(c2c(Cl)cccc2Cl)N1Cc1ccccc1 (centres undefined),-18.7%,-3.0%,-1.7,u,-3.8%,-8.7%
COc1ccccc1C(=O)Nc1nc2cc3c(cc2s1)OCCO3,-5.0%,-1.2%,-1.5,u,2.1%,2.82µM*
CCC(C(=O)Nc1c(C)cc(C)cc1C)n1c(=O)c(-c2ccccc2NC(C)=O)nc2ccccc21 (centres undefined),x,x,x,7.2%,-0.2%,x
O=C(O)COc1ccc2nsnc2c1Cl,-0.4%,6.31µM*,-0.8,u,68.0%,2.2%
CC(NC(=O)Nc1ccc(F)cc1)c1ccc2c(c1)OCO2 (centres undefined),9.8%,1.3%,-0.2,u,2.9%,-1.7%
SMILES,GLP-1R agonist,MmCpn inh,CCT chaperon mod,GLP1R inv ag,HEK293 tox,uPA generation
Cc1c(Br)c([N+](=O)[O-])nn1C(C)C(=O)N1CCCc2ccccc21 (centres undefined),-3.7%,0.8%,1.5,10µM*,-22.0%,-18.4%
CC(C)c1ccc(Nc2c(-c3ccc(N(C)C)cc3)nc3cnccn23)cc1,0.6%,x,x,7.1%,12.2%,x
CC(/C=N/NC(=O)c1cccc(F)c1)=C\c1ccccc1,-5.7%,2.7%,0.9,10µM*,0.0%,u
CCCS(=O)(=O)c1c(S(=O)(=O)CCC)c2cc(C(C)(C)C)ccn2c1C(=O)c1ccccc1,x,x,x,u,15.3%,x
Cc1ccc2nc(N3CCN(CCO)CC3)nc(-c3ccccc3)c2c1,21.3%,-1.0%,0.0,6.31µM*,67.8%,-1.5%
CC1=C(C(=O)OC2CCCC2)C(c2coc3ccc(C)cc3c2=O)C2=C(CCCC2=O)N1 (centres undefined),1.3%,-1.4%,-1.4,-5.3%,-1.9%,-11.7%
Cc1ccc2ccc(C(Nc3ccccc3)c3ccc(Cl)cc3)c(O)c2n1 (centres undefined),x,x,x,u,-8.2%,x
CNC(=O)C1CCC(Cn2c(=O)c3sccc3n(CC(=O)Nc3cc(C)cc(C)c3)c2=O)CC1 (centres undefined),x,x,x,7.4%,-7.2%,x
CN(C)CCCN(C(=O)COc1ccc(Cl)cc1)c1nc2cc3c(cc2s1)OCO3,26.6%,1.1%,-35.1*,u,u,1.3%
CC1(C)Cc2cccc(C(=O)NC3CCN(Cc4ccccc4)CC3)c2O1,5.3%,0.2%,-1.6,10µM*,-27.7%,5.0%
CCc1ccc(NC(=O)c2sc(-n3nc(C)c(Cc4ccc(OC)cc4)c3C)nc2C)cc1,x,x,x,9.1%,11.8%,x
CC1=C(c2ccc(C)cc2)S(=O)(=O)NC1=NCCCN1CCN(c2ccccc2F)CC1,x,x,x,u,-15.7%,x
CCc1c(C#N)c(SCCC(=O)Nc2ccc(C)cc2)nc2c1C(=O)CC(C)(C)C2,-17.3%,1.0%,1.7,2.82µM*,-7.1%,3.7%
Cc1cccc(C)c1OCc1cc(C(=O)N(Cc2c(C)nn(C)c2C)C2CC2)no1,4.0%,1.1%,-0.6,7.94µM*,-11.6%,2.4%
COc1cccc(CNC(=O)C2=C(C)C(=O)OC23CCN(C(C)=O)CC3)c1OC,x,x,x,16.3%,-6.4%,x
O=C(Nc1ccc2c(c1)OCCO2)c1ccc(Cl)c(Cl)c1,0.0%,1.4%,-3.1,-6.6%,-5.8%,1.1%
CC1CCCC(NC(=O)c2cccc(S(=O)(=O)NCc3ccccc3)c2)C1C (centres undefined),6.1%,0.0%,-3.2,11.2µM*,-22.1%,-9.8%
c1ccc2c(c1)CC/C2=N/Nc1nc2ccccc2[nH]1,0.2%,-18.5%,2.4,u,3.55µM*,-11.4%
CCOc1ccc(CNC(=O)C2CCN(S(=O)(=O)c3cn(C)cn3)CC2)cc1,x,x,x,12.1%,6.7%,x
CN1/C(=C\C(=S)Nc2ccccc2)C(C)(C)c2ccccc21,11.5%,-8.6%,-0.5,11.2µM*,u,-5.8%
CC1Oc2ccccc2C=C1/C=N/NC(=O)c1ccccc1 (centres undefined),4.3%,-1.8%,-45.2*,u,-5.3%,-14.2%
